From PubChem BioAssay (Tox21)
Results filed as inconclusive are left out. Where a call stands in place of a potency, no number is given. Values without a mark were called inactive. The source made the active and inactive calls. Unless noted, the call rests on the fitted dose curve.

Test: qHTS assay to identify small molecule agonists of the hypoxia (HIF-1) signaling pathway - cell viability counter screen (AID 1224844); further: nearly all actives have a fitted effect of over 50% in size
Conditions: HRE-bla ME-180 viability, CellTiter-Glo luminescence, 17 h; series mostly up to 76.8 µM
In short: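 HRE-bla ME-180 cells in medium with 0.5% dialyzed FBS were preincubated 5 hrs at 37C, exposed to compounds for 17 hrs, then viability was read as CellTiter-Glo luminescence after 30 min at room temperature, in the reporter wells.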

Row | Structure (SMILES) | activity change, negative = cytotoxicity | Potency
1 | COC(=O)c1ccc2cc(C(=O)OC)ccc2c1 | 1.66% [at 15.8 µM] | –
2 | Cc1ccccc1C(=O)Nc1ccc(C(=O)N2CCCC(O)c3cc(Cl)ccc32)c(C)c1 (stereo not given) | – | inactive
3 | CCOC(=O)C(Br)c1ccccc1 (stereo not given) | – | inactive
4 | Cc1ccc([N+](=O)[O-])c(N)c1 | – | inactive
5 | C1CCOC1 | – | inactive
6 | CCCCCCCCCCCCCCCCOP(=O)([O-])OCC[N+](C)(C)C | – | inactive
7 | O=C1CCC(C2CCCCC2)CC1 | – | inactive
8 | CCCCCCCCOC(=O)CCCCCCCCC(=O)OCCCCCCCC | – | inactive
9 | CCCCCCn1c(=O)c2c(ncn2C)n(C)c1=O | – | inactive
10 | CN(C)Cc1ccccc1 | – | inactive
11 | Cc1c(N)cccc1N | – | inactive
12 | N#Cc1ccc(C(c2ccc(C#N)cc2)n2cncn2)cc1 | – | inactive
13 | O=CCCc1ccccc1 | – | inactive
14 | CCN(CC)CC1CCCCN1CC(=O)N1c2ccccc2C(=O)Nc2cccnc21 (stereo not given) | – | inactive
15 | Cc1ccsc1C(=CCCN1CCC[C@@H](C(=O)O)C1)c1sccc1C | – | inactive
16 | FC(F)(F)c1ccccc1 | – | inactive
17 | O=S(=O)(O)C(F)(F)F | – | inactive

Test: qHTS assay to identify small molecule agonists of H2AX (AID 1224845; active means well fitted activation curve with a large enough effect in the signal ratio in the repeat runs, not every such curve was filed as active; the % refers to the signal ratio)
Conditions: CHO-K1 phospho-H2AX Ser139 HTRF, 3 h; series mostly up to 154 µM
In short: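 Wild-type CHO-K1 cells plated overnight, then exposed 3 hr at 37C to compounds at 15 concentrations (0.76% DMSO). Lysed, then HTRF anti-pH2AX(S139)-cryptate/anti-H2AX-d2 detection after 24 hr at room temperature; emissions 665 and 620 nm.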

Row | Structure (SMILES) | Potency | activation (H2AX phosphorylation)
18 | Cc1cccc(C)c1NC(=O)CN1CCCCCC1 | inactive | –
19 | OCCN(CCO)CCN(CCO)CCO | inactive | –
20 | CCOC(=O)NCCC[Si](OCC)(OCC)OCC | inactive | –
21 | O=C(CCCl)NCc1ccccc1 | inactive | –
22 | O=c1[nH]cnc2c1ncn2[C@@H]1O[C@H](CO)[C@@H](O)[C@H]1O | inactive | –
23 | C=CC1CO1 (stereo not given) | inactive | –
24 | C[C@]12C(=O)OC(=O)[C@H]1[C@H]1C=C[C@@H]2C1 | inactive | –
25 | NNS(=O)(=O)c1ccc(Oc2ccc(S(=O)(=O)NN)cc2)cc1 | inactive | –
26 | CN1CCN(C2=Nc3cc(F)ccc3Cc3ccccc32)CC1 | inactive | –
27 | Cc1cn([C@@H]2O[C@H](CO)[C@@H](O)[C@@H]2F)c(=O)[nH]c1=O | inactive | –
28 | CCCc1c2oc(C(=O)O)cc(=O)c2cc2c(=O)cc(C(=O)O)n(CC)c12 | inactive | –
29 | Cc1ncc(CO)c(CN)c1O | inactive | –
30 | NC1=NCC2c3ccccc3Cc3ccccc3N12 (stereo not given) | inactive | –
31 | FC(F)(F)C(Cl)(Cl)Cl | inactive | –
32 | CCCOCCC | inactive | –
33 | Cc1cc2c(s1)Nc1ccccc1N=C2N1CCN(C)CC1 | inactive | –
34 | CCC(=O)Nc1ccc(O)cc1 | inactive | –
35 | CCC/C=C/CO | inactive | –
36 | C[C@@H]1CN(c2c(F)c(F)c3c(=O)c(C(=O)O)cn(C4CC4)c3c2F)C[C@H](C)N1 | – | -0.115% [at 31.6 µM]
37 | CCOC(=O)c1cc(=O)c2c(OCC(COc3cccc4oc(C(=O)OCC)cc(=O)c34)OC(=O)[C@@H](N)CCCCN)cccc2o1 | inactive | –

Row | Structure (SMILES) | Potency | activation (H2AX phosphorylation)
38 | CCc1cc2cc(OC)c(OC)cc2c(Cc2ccccc2)n1 | inactive | –
39 | O=C(O)[C@@H]1CSCN1 | inactive | –
40 | COC(=O)c1ccc2cc(C(=O)OC)ccc2c1 | – | 0.148% [at 31.6 µM]
41 | Cc1ccccc1C(=O)Nc1ccc(C(=O)N2CCCC(O)c3cc(Cl)ccc32)c(C)c1 (stereo not given) | inactive | –
42 | CCOC(=O)C(Br)c1ccccc1 (stereo not given) | inactive | –
43 | Cc1ccc([N+](=O)[O-])c(N)c1 | inactive | –
44 | C1CCOC1 | inactive | –
45 | CCCCCCCCCCCCCCCCOP(=O)([O-])OCC[N+](C)(C)C | inactive | –
46 | O=C1CCC(C2CCCCC2)CC1 | inactive | –
47 | CCCCCCCCOC(=O)CCCCCCCCC(=O)OCCCCCCCC | inactive | –
48 | CCCCCCn1c(=O)c2c(ncn2C)n(C)c1=O | inactive | –
49 | CN(C)Cc1ccccc1 | inactive | –
50 | Cc1c(N)cccc1N | inactive | –
51 | N#Cc1ccc(C(c2ccc(C#N)cc2)n2cncn2)cc1 | inactive | –
52 | O=CCCc1ccccc1 | inactive | –
53 | CCN(CC)CC1CCCCN1CC(=O)N1c2ccccc2C(=O)Nc2cccnc21 (stereo not given) | inactive | –
54 | Cc1ccsc1C(=CCCN1CCC[C@@H](C(=O)O)C1)c1sccc1C | inactive | –
55 | FC(F)(F)c1ccccc1 | inactive | –
56 | O=S(=O)(O)C(F)(F)F | inactive | –

Test: qHTS assay to identify small molecule agonists of the hypoxia (HIF-1) signaling pathway (AID 1224846; active means well fitted activation curve with a large enough effect in the signal ratio in the repeat runs, not every such curve was filed as active; the % refers to the signal ratio)
Conditions: HRE-bla ME-180 cells, beta-lactamase ratio, 17 h; series mostly up to 76.8 µM
In short: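 HRE-bla ME-180 cells (beta-lactamase reporter under hypoxia response element) were plated at 2,000 cells/well in medium with 0.5% dialyzed FBS, rested 5 hrs, then given compounds in DMSO for 17 hrs at 37C, 5% CO2. Reporter induction was read with CCF4-AM FRET substrate.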

Row | Structure (SMILES) | outcome | activation
57 | Cc1cccc(C)c1NC(=O)CN1CCCCCC1 | inactive | –
58 | OCCN(CCO)CCN(CCO)CCO | inactive | –
59 | CCOC(=O)NCCC[Si](OCC)(OCC)OCC | inactive | –
60 | O=C(CCCl)NCc1ccccc1 | inactive | –
61 | O=c1[nH]cnc2c1ncn2[C@@H]1O[C@H](CO)[C@@H](O)[C@H]1O | inactive | –
62 | C=CC1CO1 (stereo not given) | inactive | –
63 | C[C@]12C(=O)OC(=O)[C@H]1[C@H]1C=C[C@@H]2C1 | inactive | –
64 | NNS(=O)(=O)c1ccc(Oc2ccc(S(=O)(=O)NN)cc2)cc1 | inactive | –
65 | CN1CCN(C2=Nc3cc(F)ccc3Cc3ccccc32)CC1 | inactive | –
66 | Cc1cn([C@@H]2O[C@H](CO)[C@@H](O)[C@@H]2F)c(=O)[nH]c1=O | inactive | –
67 | CCCc1c2oc(C(=O)O)cc(=O)c2cc2c(=O)cc(C(=O)O)n(CC)c12 | inactive | –
68 | Cc1ncc(CO)c(CN)c1O | inactive | –
69 | NC1=NCC2c3ccccc3Cc3ccccc3N12 (stereo not given) | inactive | –
70 | FC(F)(F)C(Cl)(Cl)Cl | inactive | –
71 | CCCOCCC | inactive | –
72 | Cc1cc2c(s1)Nc1ccccc1N=C2N1CCN(C)CC1 | inactive | –
73 | CCC(=O)Nc1ccc(O)cc1 | inactive | –
74 | CCC/C=C/CO | inactive | –
75 | C[C@@H]1CN(c2c(F)c(F)c3c(=O)c(C(=O)O)cn(C4CC4)c3c2F)C[C@H](C)N1 | – | 0.101% [at 15.8 µM]
76 | CCOC(=O)c1cc(=O)c2c(OCC(COc3cccc4oc(C(=O)OCC)cc(=O)c34)OC(=O)[C@@H](N)CCCCN)cccc2o1 | inactive | –

Row | Structure (SMILES) | outcome | activation
77 | CCc1cc2cc(OC)c(OC)cc2c(Cc2ccccc2)n1 | inactive | –
78 | O=C(O)[C@@H]1CSCN1 | inactive | –
79 | COC(=O)c1ccc2cc(C(=O)OC)ccc2c1 | – | -0.33% [at 15.8 µM]
80 | Cc1ccccc1C(=O)Nc1ccc(C(=O)N2CCCC(O)c3cc(Cl)ccc32)c(C)c1 (stereo not given) | inactive | –
81 | CCOC(=O)C(Br)c1ccccc1 (stereo not given) | inactive | –
82 | Cc1ccc([N+](=O)[O-])c(N)c1 | inactive | –
83 | C1CCOC1 | inactive | –
84 | CCCCCCCCCCCCCCCCOP(=O)([O-])OCC[N+](C)(C)C | inactive | –
85 | O=C1CCC(C2CCCCC2)CC1 | inactive | –
86 | CCCCCCCCOC(=O)CCCCCCCCC(=O)OCCCCCCCC | inactive | –
87 | CCCCCCn1c(=O)c2c(ncn2C)n(C)c1=O | inactive | –
88 | CN(C)Cc1ccccc1 | inactive | –
89 | Cc1c(N)cccc1N | inactive | –
90 | N#Cc1ccc(C(c2ccc(C#N)cc2)n2cncn2)cc1 | inactive | –
91 | O=CCCc1ccccc1 | inactive | –
92 | CCN(CC)CC1CCCCN1CC(=O)N1c2ccccc2C(=O)Nc2cccnc21 (stereo not given) | inactive | –
93 | Cc1ccsc1C(=CCCN1CCC[C@@H](C(=O)O)C1)c1sccc1C | inactive | –
94 | FC(F)(F)c1ccccc1 | inactive | –
95 | O=S(=O)(O)C(F)(F)F | inactive | –
